Source: PubChem BioAssay
A selection: hits, their analogues and other compounds. The true share with any hit is near 3.5%.
FBW7 act: human FBW7 E3 ligase activation, primary screen; Q969H0; AlphaScreen FBW7–phospho-cyclin E peptide binding, activator screen; normalized activity (activation), % at 26.1 µM; 650,000 compounds, 0.13% hits; AID 1259310; in the data active = normalized activity above about 1.9%;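 also: purified mutant Fbw7 with reduced substrate affinity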
TEAD-YAP block: TEAD-YAP interaction inhibition; HEK-TIYL cells, TEAD-Gal4/YAP UAS-luciferase luminescence; inhibition, % at 9.12 µM; 640,000 compounds, 1.4% hits; AID 1259422; in the data active = inhibition above about 32%;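 also: 0% = median of test compound wells and 100% = reference inhibitor wells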
MITF primary: human MITF inhibition, primary screen. O75030. AlphaScreen MITF homodimerization, bead proximity signal. inhibition, % at 2.6 µM. 650,000 compounds, 0.91% hits. AID 1259374; in the data active = inhibition above about 50%;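 also: 0% = vehicle wells with protein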
Target sequence (O75030 whole entry, looked up): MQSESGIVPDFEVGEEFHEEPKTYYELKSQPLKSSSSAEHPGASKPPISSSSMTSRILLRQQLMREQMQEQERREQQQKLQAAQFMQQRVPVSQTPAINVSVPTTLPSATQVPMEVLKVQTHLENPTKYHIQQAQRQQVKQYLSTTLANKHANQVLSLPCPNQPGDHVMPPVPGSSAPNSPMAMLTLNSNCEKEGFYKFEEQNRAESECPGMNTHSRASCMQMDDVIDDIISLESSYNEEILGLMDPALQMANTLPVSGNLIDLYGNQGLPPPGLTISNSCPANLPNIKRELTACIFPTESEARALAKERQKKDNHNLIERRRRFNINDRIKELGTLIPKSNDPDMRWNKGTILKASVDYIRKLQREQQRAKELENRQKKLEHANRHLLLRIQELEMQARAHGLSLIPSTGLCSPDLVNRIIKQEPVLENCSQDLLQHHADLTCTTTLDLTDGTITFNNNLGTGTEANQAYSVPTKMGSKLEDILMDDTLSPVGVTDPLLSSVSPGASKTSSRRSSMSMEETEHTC
GPR151 ag: activators of human GPR151; AID 1508602; PathHunter beta-arrestin GPR151 cells, luminescence; activation, % at 11.2 µM; 650,000 compounds, 1% hits; in the data active = activation above about 4.9%;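 also: 0% = median of compound wells and 100% = cells with positive control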
Starred values were filed as active, the others as inactive.

SMILES	FBW7 act	TEAD-YAP block	MITF primary	GPR151 ag
O=C(Nc1ccc(S(=O)(=O)N2CCC(c3nc4ccccc4[nH]3)CC2)cc1)c1ccccc1F	0	40*	20	-1
CCN(CC)c1ccc(/C=C/C23NC(=O)CCN2c2ccc(C)cc2C3(C)C)cc1 (stereo unspecified)	-1	52*	40	2
CCCNC(=O)/C(=C\c1ccc(-c2cccc([N+](=O)[O-])c2)o1)NC(=O)c1ccccc1	0	20	11	0
N#C/C(=C\c1ccc(-c2ccc([N+](=O)[O-])cc2)o1)C(=O)O	1	-2	10	-2
CC1CCN(C(=O)CSc2nc3c(c(=O)n(C)c(=O)n3C)n2Cc2ccccc2)CC1	0	-2	8	1
c1csc(-c2cnc3ccc(NC4CCOCC4)nn23)c1	0	47*	-8	-1
COc1ccc(-c2nc(NCc3nc4ccccc4[nH]3)c3ncn(C(C)C)c3n2)cn1	0	48*	11	2
c1ccc2c(c1)OCC(c1nc3ccc(-c4ncnc5[nH]ccc45)cc3[nH]1)O2 (stereo unspecified)	0	49*	5	0
COc1ccc(OCCCNCCO)cc1	0	41*	3	-1
CCc1ccccc1NC(=O)CN(C)C(=O)CCl	0	79*	-1	-2
COc1ccc(-c2cncc3ccc(C(=O)N[C@@H](C)c4ccccc4)nc23)cc1	0	50*	-13	-1
Cc1ccc([N+](=O)[O-])cc1-c1ccc(/C=C2/C(=O)NC(=O)N(Cc3ccco3)C2=O)o1	0	-3	43	0
CC(=O)OCC(OC(C)=O)C(OC(C)=O)C(OC(C)=O)C(=O)Nc1ccc(Cl)cc1 (stereo unspecified)	0	3	21	0
C=CCNC(=O)c1cc2c(=O)n3ccccc3nc2n(Cc2cccnc2)c1=N	0	-1	8	-1
FC(F)(F)c1cccc(-c2cnc3ccc(NCCc4cccnc4)nn23)c1	1	37*	21	1
O=[N+]([O-])c1ccc2c(c1)C1C=CCC1C(c1ccc(S(=O)(=O)N3CCOCC3)cc1)N2 (stereo unspecified)	0	42*	5	0
O=C(O)CN1C(=O)/C(=N\N2C(=O)CSC2=S)c2ccccc21	0	5	55*	-1
O=C(O)/C=C\C(=O)Nc1ccc(Br)cc1	0	5	4	1
O=C(N/N=C/c1cccnc1)c1ccccc1OCc1ccccc1	0	-1	-2	0
O=S(=O)(Nc1cccc(-c2ccc3nncn3n2)c1)c1cccc(C(F)(F)F)c1	0	-8	16	-1
COc1cccc(NC(=O)c2cnc(SCC(=O)N3CCN(c4ccccc4)CC3)n(C)c2=O)c1	0	36*	-7	-2
CN=c1scc(-c2ccccc2)n1/N=C/c1ccsc1	0	99*	29	-2
CC(C)COc1ccc(-c2nc3sc4c(c3c(=O)[nH]2)CCCC4)cc1	0	-13	-12	0
COC(=O)Cn1cc2c(n1)-c1c(oc(C(=O)N3CCCC3)c1C)CC2	0	5	15	1
Cc1ccccc1NCC(=O)N/N=C\c1cccc(Br)c1	0	14	-2	-1
SMILES	FBW7 act	TEAD-YAP block	MITF primary	GPR151 ag
Cc1cnc(Nc2ccc(N3CCOCC3)cc2)nc1Nc1ccc2c(c1)OCO2	0	80*	18	4
O=C1CC(c2nc3ccccc3[nH]2)CN1c1ccccc1Cl (stereo unspecified)	0	-7	9	1
COC(=O)c1cc(S(=O)(=O)N(CCc2ccccc2)Cc2ccccc2)cn1C	0	4	11	-2
COc1ccc(C(=O)Cn2c(-c3nnc(C(C)C)o3)cc3ccccc32)cc1	0	-11	26	1
Fc1ccc(Br)cc1SCCc1ccncc1	0	5	-1	-1
CCCN1CC(c2nc3ncc(-c4ccncc4)cc3[nH]2)Cc2ccccc21 (stereo unspecified)	0	32	-2	-2
Cc1nnc(SCC(=O)Nc2ccc(Cl)c([N+](=O)[O-])c2)s1	0	14	-3	-1
CCOc1ccc(OCC(O)CNC2CCN(Cc3ccccc3)CC2)cc1 (stereo unspecified)	0	5	-1	1
CCOC(=O)c1c(NC(=O)/C(C#N)=C/c2cccnc2)sc(C)c1C	2.0*	6	14	0
CCOc1cc(C2NC(=O)NC(C)=C2C(=O)OC(C)C)ccc1O (stereo unspecified)	0	-13	1	2
Nc1c(S(=O)(=O)O)cc2c3c(cccc13)C(=O)N(CCO)C2=O	0	-2	72*	2
CCOC(=O)c1c(C)[nH]c2ccc(Oc3nc(OC)cc(OC)n3)cc12	0	41*	-3	2
COc1ccc(S(=O)(=O)Nc2cc(OC)ccc2OC)cc1	0	61*	-10	3
Cc1sc2ncn(CC(=O)NCC(=O)NCc3ccccn3)c(=O)c2c1C	0	-2	14	-1
CCOc1ccc(/C=C2\N=C(c3cc(F)c(F)cc3Cl)OC2=O)cc1	0	0	3	1
Cc1ccc2[nH]c3c(c2c1)CCNC31CCN(C(=O)N[C@@H](C)c2ccccc2)CC1	0	-16	16	1
CC1CCN(Cc2cc(Cn3ccnc3)c3cccnc3c2O)CC1	-1	39*	110*	0
CCCc1ccc(Oc2cn[nH]c2-c2ccc(O)cc2O)cc1	0	65*	3	0
Cc1ccc(C)n1-c1ccc(C(=O)O)c(Cl)c1	-1	-7	81*	2
Cc1ccc2nc(Cl)c3cc(C(=O)NCCCN4CCOCC4)sc3c2c1	0	-3	-15	0
O=c1c2ccccc2nc(SCc2cccc([N+](=O)[O-])c2)n1CCc1ccccc1	0	1	12	2
COc1ccc(N2CCN(c3cc(Nc4cccc(OC)c4)c4c5c(onc35)-c3ccccc3C4=O)CC2)cc1	0	21	1	1
COc1ccc(N2C(=O)/C(=C\c3cccn3C)C(=O)NC2=S)cc1	0	9	12	-1
COc1ccc(-c2cn3cc(-c4cccc([N+](=O)[O-])c4)nc3n2C)cc1	0	98*	2	-7
N#CCCN(C(=O)COC(=O)c1ccc(Cl)cc1N)c1ccccc1	0	-1	-4	1
SMILES	FBW7 act	TEAD-YAP block	MITF primary	GPR151 ag
COCC(=O)N1CCCC(CNS(=O)(=O)c2ccc(OC)cc2)C1 (stereo unspecified)	0	5	-1	-1
C1=C(N2CCCC2)CCCC1=[N+]1CCCC1	0	42*	1	0
CC(=O)n1c2c(c3ccccc31)OC(N)=C(C#N)C2c1cc(Br)ccc1F (stereo unspecified)	0	61*	2	0
O=C(OCc1ccccc1)/C(=C/c1cccc([N+](=O)[O-])c1)NC(=O)c1ccco1	0	-5	4	0
CC(=O)Oc1c(C)cc(C(O)(C(F)(F)F)C(F)(F)F)cc1C	0	-9	0	2
COc1cccc(/C=N\Nc2cc(C)c3ccccc3n2)c1OC	0	60*	3	4
